Assay results published in PubChem BioAssay (Tox21).
Records with an inconclusive call do not appear. Where a call stands in place of a potency, no number is given. Activity calls are given as the source filed them. The call rests on the fitted dose curve; in most records, active means well fitted activation curve with a large enough effect in the signal ratio in the repeat runs (not every such curve was filed as active); inconclusive means weak or mixed curves, or effect the other way; inactive means flat fitted curve, though single readings scatter; the % refers to the signal ratio.

assay: qHTS assay to identify small molecule agonists of the endoplasmic reticulum stress response signaling pathway (AID 1159516); settings: ESRE-bla HeLa, ER stress beta-lactamase reporter, 5 h; series mostly up to 61 µM
Source text: National Center for Advancing Translational Sciences [NCATS]
NIH Chemical Genomics Center [NCGC]
U.S. Environmental Protection Agency [EPA]
National Institutes of Environmental Health Sciences [NIEHS]
National Toxicology Program [NTP]
U.S. Food and Drug Administration [FDA]
Endoplasmic Reticulum (ER) plays an important role in cellular signaling, protein folding/maturation, stress response, lipid biosynthesis, calcium storage and release etc. Under stress conditions, proteins in ER misfold or unfold, and leading to the expression of ER stress responsive genes. ER stress has been associated with a variety of pathophysiological conditions such as cancer, inflammation, neurodegenerative diseases, diabetes, ischemic heart disease etc. To identify the compounds that induce ER stress response, an ER stress reporter cell line, CellSensor ESRE-bla HeLa (Life Technologies, Carlsbad, CA) containing a beta-lactamase reporter gene under control of the Endoplasmic reticulum Stress Response Element (ESRE) was used to screen Tox21 10K compound library.
Tox21 Assay Protocol Summary:
ESRE-bla HeLa cells were dispensed at 1,500 cells/6 uL of assay medium per well into black wall/clear-bottom 1536-well plates using a Multidrop Combi (ThermoFisher Scientific, Waltham, MA) dispenser. After the assay plates were incubated at 37 C and 5% CO2 for an overnight, 23 nL of compounds dissolved in DMSO, positive controls or DMSO only was transferred to the assay plate by a Pintool station (Kalypsys, San Diego, CA). The assay plates were incubated at 37 C and 5% CO2 for 5 hr. One uL of LiveBLAzer B/G FRET substrate (Life Technologies) was added using a Flying Reagent Dispenser (Aurora Discovery, San Diego, CA) and the plates were incubated at room temperature for 2 hr. Fluorescence intensity (405 nm excitation, 460 nm and 530 nm emissions) was measured using an Envision plate reader (PerkinElmer, Shelton, CT).
Potency means the concentration at half of the fitted maximal effect.

Row | Structure (SMILES) | Potency | activation
1 | C=C(C)C(=O)OCC | inactive | –
2 | CCCCc1ncc(/C=C(\Cc2cccs2)C(=O)O)n1Cc1ccc(C(=O)O)cc1 | inactive | –
3 | CCOC(=O)C(=O)CCc1ccccc1 | inactive | –
4 | CN(C)CCN(Cc1ccccc1)c1ccccn1 | inactive | –
5 | COc1cc(C(=O)OCCCN2CCCN(CCCOC(=O)c3cc(OC)c(OC)c(OC)c3)CC2)cc(OC)c1OC | inactive | –
6 | O=S(c1cc(Cl)cc(Cl)c1O)c1cc(Cl)cc(Cl)c1O | inactive | –
7 | O=[N+]([O-])c1cccc(S(=O)(=O)O)c1 | inactive | –
8 | COc1cc2nc(N3CCN(C(=O)C4COc5ccccc5O4)CC3)nc(N)c2cc1OC (stereo not given) | inactive | –
9 | C[C@H]1C[C@H]2[C@@H]3CCC4=CC(=O)C=C[C@]4(C)[C@@]3(Cl)[C@@H](O)C[C@]2(C)[C@@]1(O)C(=O)CO | inactive | –
10 | NCC(=O)CCC(=O)O | inactive | –
11 | CN(C)c1ccc(/C=C/c2ccc([N+](=O)[O-])cc2)cc1 | – | -8.84% [at 6.95 µM] (inactive)
12 | CC(=O)OC[C@H]1O[C@@H](n2ncc(=O)[nH]c2=O)[C@H](OC(C)=O)[C@@H]1OC(C)=O | inactive | –
13 | CC(C)(C)OCC1CO1 (stereo not given) | inactive | –
14 | O=C(NCC1CN(c2ccc(N3CCOCC3=O)cc2)C(=O)O1)c1ccc(Cl)s1 (stereo not given) | inactive | –
15 | CCOC(=O)COC(=O)c1cc(Oc2ccc(C(F)(F)F)cc2Cl)ccc1[N+](=O)[O-] | inactive | –
16 | CC(=O)[O][Al] | inactive | –
17 | CCCCCCCCCc1ccc(OCCOCCO)cc1 | inactive | –
18 | COC(=O)C1=C(C)NC(COC(N)=O)=C(C(=O)OC(C)C)C1c1cccc(Cl)c1Cl (stereo not given) | 21.3 µM (active) | –
19 | CCOc1ccc(O)cc1 | inactive | –
20 | c1ccc(CNCCNCc2ccccc2)cc1 | inactive | –

Row | Structure (SMILES) | Potency | activation
21 | Clc1ccc2c(c1)CCc1cccnc1C2=C1CCNCC1 | inactive | –
22 | C[Si](C)(CCCN)O[Si](C)(C)CCCN | inactive | –
23 | O=C(OCCCCCCOC(=O)c1ccccc1)c1ccccc1 | inactive | –
24 | CCCCC/C=C\C/C=C\CCCCCCCC(=O)NC(C)c1ccccc1 (stereo not given) | inactive | –
25 | OCc1cc(C(O)CNCCCCCCOCCCCc2ccccc2)ccc1O (stereo not given) | inactive | –
26 | CC/C=C\CCOC(=O)CC | inactive | –
27 | CCC(C)(C)CC | inactive | –
28 | CCOC(=O)Cc1cccc2ccccc12 | inactive | –
29 | CC1OC(=O)C(C)OC1=O (stereo not given) | inactive | –
30 | Brc1c2ccccc2c(Br)c2ccccc12 | 0.882 µM (active) | –
31 | CCN(CC)c1ccc(C(=C2C=CC(=[N+](CC)CC)C=C2)c2cc(S(=O)(=O)O)ccc2S(=O)(=O)[O-])cc1 | inactive | –
32 | C=CC(=O)OCCOCCOCCOCCOC(=O)C=C | inactive | –
33 | COC(C)OC | inactive | –
34 | COc1cc2c(cc1OC)C(C(C(=O)N(CCc1ccc(OC)c(OC)c1OC)CCc1ccc(OC)c(OC)c1OC)c1ccccc1)=NCC2 (stereo not given) | inactive | –
35 | CN1CCC(N(Cc2cccs2)c2ccccc2)CC1 | inactive | –
36 | O=C(O)CC(=O)C(=O)O | inactive | –
37 | O=S(=O)(Oc1ccc(Cl)cc1)c1ccccc1 | inactive | –
38 | C/C(=C(\CCOP(=O)(O)O)SC(=O)c1ccccc1)N(C=O)Cc1cnc(C)nc1N | – | -0.946% [at 6.95 µM] (inactive)
39 | NS(=O)(=O)c1ccc(N2CCCCS2(=O)=O)cc1 | inactive | –
40 | CCOC(=O)C(F)(F)F | inactive | –
